This is a sample that favours compounds with a hit; in the whole collection about 15% have one here.
HCV inh: blocks hepatitis C virus; 340,000 compounds, 3.4% hits; Huh7.5.1 HCVcc-Cre infection, luciferase reporter, 44 h; Potency, µM (titrated, usually from 41.8 µM), without a hit: at the top dose activity change, negative = inhibition, actives largely listed as inhibitors; note: potency is the fitted concentration of half-maximal effect; % is set by controls: 0 for no effect and ±100 for the full control effect
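HCVcc-Cre virus at an moi near 0.5 was added right after compound to cells cultured 4 h from seeding (1,000 cells/well). Luciferase activity was determined 44 h later, 15 min after substrate addition at RT.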
SARS PLP yeast: blocks SARS-CoV papain-like protease in a yeast assay; S. cerevisiae expressing SARS-CoV PLpro, growth rescue; Potency, µM (doses to about 32.9 µM), inactives show at the top dose activity, positive = growth rescue, usual class: activators; 330,000 compounds, 0.19% hits; AID 485353; calls by dose curve; note: potency is the fitted concentration of half-maximal effect; 0% is about no effect; nearly all actives have a fitted effect of over 55% in size
Pf growth 96h: inhibits malaria parasite growth, 96 h | P. falciparum luciferase reporter growth, 96 h | Potency, µM (series often up to 28.7 µM), for the others: at the top dose activity change, negative = inhibition, actives largely listed as inhibitors | 320,000 compounds, 6.9% hits; note: potency is the fitted concentration of half-maximal effect; % is set by controls: 0 for no effect and ±100 for the full control effect
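Two parasite generations (96 h, 37 C, 5% CO2) of compound exposure in infected erythrocytes (0.05% parasitemia, 2% hematocrit). Luciferase-reporter P. falciparum; decreased luminescence indicates inhibited growth, aimed at apicoplast-acting delayed death.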
Pf growth 48h: inhibits P. falciparum growth in the first generation, 48 h; P. falciparum luciferase growth in erythrocytes, 48 h; Potency, µM (series often up to 28.7 µM), for the others: at the top dose activity change, negative = inhibition, most hits filed as inhibitors; 310,000 compounds, 5.9% hits; AID 504832; note: potency is the fitted concentration of half-maximal effect; % is set by controls: 0 for no effect and ±100 for the full control effect
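Read-out is firefly luciferase luminescence from an integrated reporter in P. falciparum, so falling signal marks reduced parasite growth. Infected erythrocytes were at 2% hematocrit and 0.1% parasitemia (final) in Albumax-supplemented RPMI 1640.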
HCMV antiviral: human cytomegalovirus inhibition; HFF cells, HCMV-luciferase reporter, 72 h; active compounds read low; activity change, negative = inhibition, % at 57.5 µM; 410,000 compounds, 4.5% hits; AID 1259415; in the data active = activity change below about -60%; inconclusive = no clear call, values can overlap the other calls; inactive = above about -39%; note: % is set by controls: 0 for no effect and ±100 for the full control effect
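Luciferase read-out from HCMV-luciferase-infected HFFs (MOI 1 PFU/cell) 72 h post infection at 37C; compounds added after 16 h cell attachment; activity normalized between buffer-only basal and Salinomycin (10uM) inhibitor controls.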
Sm TGR block: blocks Schistosoma mansoni thioredoxin glutathione reductase; Q962Y6; purified TGR, DTNB reduction, TNB absorbance 405 nm; Potency, µM (top dose mostly 114 µM), without a hit: at the top dose activity change, negative = inhibition, hits mostly inhibitors; 360,000 compounds, 3% hits; AID 485364; note: potency is the fitted concentration of half-maximal effect; % is set by controls: 0 for no effect and ±100 for the full control effect; nearly all actives have a fitted effect of over 60% in size
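First, TGR (20 nM dispensed) and NADPH were mixed with compound. Second, a 15 min room-temperature incubation followed. Third, further NADPH and then DTNB were added to start the reaction. Finally, TNB absorbance was monitored kinetically.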
* hit, by the source's call. Unless noted, calls come from the whole dose curve; as a rule, active = well fitted curve in the direction sought with a large enough effect; inconclusive = small, poorly fitted or top-dose-only effect, or another doubt; inactive = no such curve, though single readings can be large; an effect the other way counts as inactive or inconclusive.

`O=C(CCn1cnc2onc(-c3ccc(F)cc3)c2c1=O)Nc1cccc(C(F)(F)F)c1` gave HCMV antiviral -85.8* and Sm TGR block 0.0%.
Screening COc1ccc(Cl)cc1NC(=O)CSc1nc2c(oc3ccccc32)c(=O)n1Cc1ccco1 returned HCMV antiviral 15.3 and Sm TGR block 7.2%.
For COC(=O)c1ccc(Cn2nc(C)cc2C)cc1 the results were HCV inh 26.8%, SARS PLP yeast -2.5%, Pf growth 96h 22.4%, HCMV antiviral 0.6 and Sm TGR block -8.6%.
`COc1ccccc1CNC(=O)C(=O)NCC(c1ccco1)S(=O)(=O)c1ccc(C)cc1` (configuration not stated) gave HCMV antiviral -12.1 and Sm TGR block -26.3%.
Screening COc1cc(Cl)c(NS(=O)(=O)c2ccc(-c3cnc(C4CC4)o3)cc2)c(OC)c1 returned HCMV antiviral -76.0* and Sm TGR block -1.1%.
Screening O=C(NCc1ccco1)c1cc2nc(-c3ccc4c(c3)OCO4)cc(C(F)(F)F)n2n1 returned HCV inh inconclusive, SARS PLP yeast -3.7%, Pf growth 96h inconclusive, Pf growth 48h inconclusive, HCMV antiviral 0.3 and Sm TGR block 7.8%.
`COc1cccc(CC(=O)N2CCC(n3nccc3NC(=O)C3CCOC3)CC2)c1` (configuration not stated) gave HCV inh -11.1%, SARS PLP yeast -0.5%, Pf growth 96h 10.3%, Pf growth 48h -5.8%, HCMV antiviral -21.6 and Sm TGR block 15.2%.
`O=S(=O)(c1ccc(F)cc1)N1CCN(Cc2cc3c(cc2Br)OCCO3)CC1` gave HCV inh -8.4%, SARS PLP yeast -11.8%, Pf growth 96h inconclusive, Pf growth 48h inconclusive, HCMV antiviral inconclusive and Sm TGR block -2.4%.
`COc1cccc(-c2cc(C(=O)Nc3c(C)n(C)n(-c4ccccc4)c3=O)no2)c1` gave HCV inh inconclusive, SARS PLP yeast 10.5%, Pf growth 48h -5.1%, HCMV antiviral -107.9* and Sm TGR block -14.6%.
For Cc1ccc(NC(=O)/C=C\C(=O)N(c2ccc(C(C)C)cc2)C(C(=O)NCc2ccco2)c2ccc(F)cc2)cc1 (configuration not stated) the results were HCMV antiviral -81.8* and Sm TGR block -26.4%.
CCCCCCCCOC(=O)c1nc(Cl)c(Cl)c(N)c1Cl was read as HCV inh -4.3%, SARS PLP yeast -45.7%, Pf growth 96h inconclusive, Pf growth 48h inconclusive, HCMV antiviral 13.1 and Sm TGR block -0.8%.
For CC1=CC(C)C(/C=N/N=C(N)N)C(C)C1 (configuration not stated) the results were HCV inh inconclusive, SARS PLP yeast 0.2%, Pf growth 96h 2.94µM*, Pf growth 48h 11.7µM*, HCMV antiviral -7.9 and Sm TGR block -6.4%.
Screening Fc1ccc(-c2noc3ncnc(NCc4cccc(Cl)c4)c23)cc1 returned HCMV antiviral -29.6 and Sm TGR block 1.0%.
`O=S(=O)(Nc1cccnc1)c1ccccc1` gave HCV inh -1.1%, SARS PLP yeast 6.2%, Pf growth 96h 31.0%, Pf growth 48h 17.0%, HCMV antiviral 29.8 and Sm TGR block 6.7%.
CCC(C)c1ccccc1N1CC(C(=O)NCCCn2nc(C)cc2C)CC1=O (configuration not stated) was read as HCV inh 0.4%, SARS PLP yeast -0.1%, Pf growth 96h 1.6%, Pf growth 48h 17.4%, HCMV antiviral 40.5 and Sm TGR block -5.7%.
Cc1oc(-c2ccc(Cl)cc2)nc1CS(=O)CC(=O)NC1CCCCC1 (configuration not stated) was read as HCV inh 19.7%, SARS PLP yeast 0.9%, Pf growth 96h -13.6%, Pf growth 48h 20.5%, HCMV antiviral -28.9 and Sm TGR block 11.2µM*.
For O=C(CNC(=O)c1ccco1)Nc1cc(Cl)ccc1N1CCOCC1 the results were HCV inh 12.8%, SARS PLP yeast 9.1%, Pf growth 48h inconclusive, HCMV antiviral 24.0 and Sm TGR block -3.6%.
Screening C[C@H](CO)N1C[C@H](C)[C@@H](CN(C)C(=O)Nc2cccc(F)c2)OCc2cn(nn2)CCCC1=O returned HCMV antiviral 23.9.
For CCOc1cccc(N2C(=O)CC(NNC(=O)c3ccc(Br)o3)C2=O)c1 (configuration not stated) the results were HCV inh -3.1%, SARS PLP yeast -0.7%, Pf growth 96h 0.1%, Pf growth 48h 12.6%, HCMV antiviral -5.4 and Sm TGR block 25.1µM*.
CCCCNC(=O)Cn1cnc2sc(C)c(S(=O)(=O)N3CCN(c4ncccn4)CC3)c2c1=O was read as HCV inh 2.1%, SARS PLP yeast 2.2%, Pf growth 96h 7.2%, Pf growth 48h -12.3%, HCMV antiviral -9.2 and Sm TGR block -0.3%.
Screening Cn1c(=O)c2c(ncn2CC(=O)Nc2ccccc2Sc2ccccc2)n(C)c1=O returned HCV inh -8.9%, SARS PLP yeast 1.4%, Pf growth 48h -6.3%, HCMV antiviral -76.2* and Sm TGR block -5.8%.
Screening CCc1nc2ccc(C(=O)NCCCN3CCN(c4ccccc4F)CC3)cc2nc1CC returned HCV inh 4.47µM*, SARS PLP yeast -0.4%, Pf growth 96h inconclusive, Pf growth 48h inconclusive, HCMV antiviral 22.7 and Sm TGR block -30.4%.
Screening Cc1c(C(=O)Oc2ccc(Br)cc2)sc2ncn(Cc3ccccc3F)c(=O)c12 returned HCMV antiviral 12.6 and Sm TGR block 4.7%.
Screening COc1ccc(O)c(-c2cc(C(F)(F)C(F)F)nc(-c3ccccc3)n2)c1 returned HCV inh inconclusive, SARS PLP yeast -2.2%, Pf growth 96h 2.94µM*, Pf growth 48h 13.1µM*, HCMV antiviral -36.3 and Sm TGR block 2.5%.
`Nc1ccc(-c2cc3ccccc3c(=O)o2)cc1` gave HCV inh inconclusive, SARS PLP yeast 0.7% and HCMV antiviral -61.8*.
Screening O=S(=O)(c1ccc(NC(=S)Nc2ccccc2)cc1)N1CCOCC1 returned HCV inh 15.5%, SARS PLP yeast 3.0%, Pf growth 96h 8.9%, Pf growth 48h 9.4%, HCMV antiviral -26.9 and Sm TGR block 44.7µM*.
For COc1ccc(C(=O)c2c(-c3cccc(C)c3)oc3ccc(N4CCOCC4)cc23)cn1 the results were HCV inh inconclusive, SARS PLP yeast -6.2%, Pf growth 96h inconclusive, Pf growth 48h inconclusive, HCMV antiviral -72.7* and Sm TGR block -17.3%.

Assay outcomes deposited in PubChem BioAssay by National Center for Advancing Translational Sciences (NCATS).
